A selection: hits, their analogues and other compounds. The true share with any hit is near 21%.
Pf growth 96h: Primary qHTS for delayed death inhibitors of the malarial parasite plastid, 96 hour incubation; actives 6.9% (n = 320,000); Potency, µM (top dose mostly 28.7 µM), inactives show at the top dose activity change, negative = inhibition, most hits filed as inhibitors; AID 504834, 2011; P. falciparum luciferase reporter growth, 96 h; note: potency is the fitted concentration of half-maximal effect; % is set by controls: 0 for no effect and ±100 for the full control effect
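Two-generation exposure (96 h) targets delayed-death phenotype. Reporter parasites carrying integrated firefly luciferase, in red cells at 2% hematocrit and 0.05% parasitemia final, kept at 37 C, 5% CO2; luminescence loss indicates inhibition.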
HCMV antiviral: qHTS Assay for inhibitors of the human cytomegalovirus (HCMV). HFF cells, HCMV-luciferase reporter, 72 h; hits give low values. activity change, negative = inhibition, % at 57.5 µM. actives 4.5% (n = 410,000); in the data active = activity change below about -60%; inconclusive = no clear call, values can overlap the other calls; inactive = above about -39%; note: % is set by controls: 0 for no effect and ±100 for the full control effect
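Two compound doses tested in HFFs infected with HCMV-luciferase, MOI 1 PFU/cell, 72 h at 37C. Lysate luminescence read with OneGlo; data normalized against buffer-only and 10uM Salinomycin inhibitor controls.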
CHX counter: Cycloheximide Counterscreen for Small Molecule Inhibitors of Shiga Toxin | cell reporter, cycloheximide protein synthesis inhibition counterscreen | max response, % | actives 12% (n = 300,000) | AID 2314, 2010; in the data active = max response mostly above about 13%, no sharp cut-off; inactive = mostly below about 14%; note: read at 38.3 µM for the half of the compounds with a filed dose; 0% is about no effect
Shiga toxin inh: A qHTS for Small Molecule Inhibitors of Shiga Toxin | Vero cells, Shiga toxin protein synthesis inhibition reporter | inhibition, % at 38.7 µM | actives 9.2% (n = 290,000); in the data active = inhibition mostly above about 28%, no sharp cut-off; inactive = mostly below about 43%; note: 0% is about no effect
HCV inhibitor: qHTS Assay for Inhibitors of Hepatitis C Virus (HCV). Huh7.5.1 HCVcc-Cre infection, luciferase reporter, 44 h. Potency, µM (series often up to 41.8 µM), for inactives: top-dose activity change, negative = inhibition, usual class: inhibitors. actives 3.4% (n = 340,000); note: potency is the fitted concentration of half-maximal effect; % is set by controls: 0 for no effect and ±100 for the full control effect
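Whole-lifecycle infectious HCVcc-Cre system; cells 1,000/well, compound then virus (~0.5 moi) added 4 h after plating, 44 h culture. Luciferase read 15 sec following 15 min substrate incubation, room temp.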
Pf growth 48h: Primary qHTS for delayed death inhibitors of the malarial parasite plastid, 48 hour incubation | P. falciparum luciferase growth in erythrocytes, 48 h | Potency, µM (doses to about 28.7 µM), inactives show top-dose activity change, negative = inhibition, most hits filed as inhibitors | actives 5.9% (n = 310,000); note: potency is the fitted concentration of half-maximal effect; % is set by controls: 0 for no effect and ±100 for the full control effect
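Firefly luciferase activity from engineered P. falciparum reports growth; inhibitors lower the luminescent signal. Cultures contained 2% hematocrit erythrocytes at 0.1% final parasitemia.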
The depositor's hits bear a star. Unless noted, calls come from the whole dose curve; as a rule, active = well fitted inhibition curve with a large enough effect; inconclusive = small, poorly fitted or top-dose-only effect, or another doubt; inactive = no such curve, though single readings can be large or run the other way.

Screening Nc1ccc2c(Cl)cc(Cl)cc2c1 returned HCMV antiviral -26.
For Cc1csc(NC(=O)[C@@H]2CCCN2C(=O)c2cccs2)n1 the results were Pf growth 96h -11%, HCMV antiviral 0, CHX counter -2, Shiga toxin inh -12, HCV inhibitor 29% and Pf growth 48h inconclusive.
CCc1ccccc1NC(=O)CN(C)C(=O)c1cc(C2CC2)nc2c1cnn2C(C)C was read as Pf growth 96h inconclusive, HCMV antiviral 5, HCV inhibitor -24% and Pf growth 48h 12µM*.
`CC1Oc2ccccc2C=C1/C=N\NC(=O)c1cccnc1` (centres undefined) gave Pf growth 96h 3%, HCMV antiviral 19, CHX counter 20*, Shiga toxin inh 53*, HCV inhibitor -6% and Pf growth 48h 0%.
For O=C(N/N=C1\CCc2ccccc21)c1ccncc1 the results were Pf growth 96h 67%, HCMV antiviral 48, CHX counter 46*, Shiga toxin inh 56*, HCV inhibitor 24% and Pf growth 48h 129%.
COc1ccc(NC(=O)c2nc(C)n(-c3ccc([N+](=O)[O-])cc3)n2)cc1 was read as Pf growth 96h inconclusive, HCMV antiviral 20, CHX counter 7, Shiga toxin inh -8, HCV inhibitor 3% and Pf growth 48h -11%.
For COc1ccc(/C=N/NC(=O)CCn2c3ccccc3c3ccccc32)cc1O the results were Pf growth 96h inconclusive, HCMV antiviral 17, CHX counter 3, Shiga toxin inh -7, HCV inhibitor 6.3µM* and Pf growth 48h inconclusive.
COc1cc(/C=N/N2CCCCC2)cc([N+](=O)[O-])c1O was read as Pf growth 96h -1%, HCMV antiviral 9, CHX counter 8, Shiga toxin inh 6, HCV inhibitor 15% and Pf growth 48h 18%.
Cc1ccc(N2C(=O)N(CC(=O)Nc3ccc(C)c(C)c3[N+](=O)[O-])C(=O)C2C)cc1 (centres undefined) was read as Pf growth 96h 11%, HCMV antiviral -12, CHX counter 1, Shiga toxin inh -5, HCV inhibitor -1% and Pf growth 48h -1%.
`CCOC(=O)c1oc2cccc(O)c2c1C` gave Pf growth 96h 64%, HCMV antiviral 26, CHX counter 32*, Shiga toxin inh 63*, HCV inhibitor -15% and Pf growth 48h 81%.
`Cc1ccc(Cn2c(C)c(CNCc3ccccc3F)c(C(=O)O)c2C)cc1` gave HCMV antiviral 3.
Screening COC(=O)c1cc(-c2ccc(NC(C)=O)cc2)nc2ccccc12 returned Pf growth 96h -4%, HCMV antiviral -68*, CHX counter -5, Shiga toxin inh -7, HCV inhibitor inconclusive and Pf growth 48h 7%.
Screening Cn1ncc2c(N3CCN(c4cccc(Cl)c4)CC3)ncnc21 returned HCMV antiviral -11.
`Cc1nn(-c2ccccc2)c(OC(=O)C(C)(C)C)c1Sc1ccccc1` gave HCMV antiviral 23.

Screens (PubChem)
